Inconclusive results are not listed. Active and inactive are the calls of the source. The calls were made as follows: active = hit-call score of the fitted dose curve at least 0.9, where 1 is the maximum; inconclusive = response in the unintended direction; inactive = score below 0.9.
biological target: human Dopamine Transporter (DAT), SLC6A3 (gene 6531) (UniProt Q01959); test: NVS_TR_hDAT: NovaScreen (NVS) Transporter Assay for human Dopamine Transporter (DAT) (AID 2283374);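 also: activity means loss of bound radioligand signal relative to DMSO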
Sequence (Q01959 whole entry, looked up): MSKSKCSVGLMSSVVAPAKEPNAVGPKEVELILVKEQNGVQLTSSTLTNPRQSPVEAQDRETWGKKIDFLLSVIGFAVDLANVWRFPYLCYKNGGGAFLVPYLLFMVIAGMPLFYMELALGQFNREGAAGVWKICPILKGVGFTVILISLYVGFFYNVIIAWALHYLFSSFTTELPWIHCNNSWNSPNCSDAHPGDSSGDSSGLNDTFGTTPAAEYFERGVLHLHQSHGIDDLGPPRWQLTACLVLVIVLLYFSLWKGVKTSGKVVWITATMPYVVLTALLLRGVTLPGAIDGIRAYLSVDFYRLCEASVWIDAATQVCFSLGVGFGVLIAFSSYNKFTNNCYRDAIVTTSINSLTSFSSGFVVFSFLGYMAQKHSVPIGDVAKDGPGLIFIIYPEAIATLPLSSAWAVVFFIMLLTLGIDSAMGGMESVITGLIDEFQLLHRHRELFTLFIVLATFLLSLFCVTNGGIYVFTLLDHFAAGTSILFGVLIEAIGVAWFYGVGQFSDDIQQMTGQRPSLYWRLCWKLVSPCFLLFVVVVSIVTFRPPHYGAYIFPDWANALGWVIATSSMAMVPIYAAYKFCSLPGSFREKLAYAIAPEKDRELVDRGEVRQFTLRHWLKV
Experimental: NVS_TR_hDAT is a biochemical, single-readout assay that uses extracted gene-proteins in a cell-free assay. Measurements were taken 1 hour after chemical dosing in a 96-well plate.NVS_TR_hDAT is one of one assay component(s) measured or calculated from the NVS_TR_hDAT assay. It is designed to make measurements of radioligand binding, a form of binding reporter, as detected with scintillation counting signals by Filter-based radiodetection technology.Data from the assay component NVS_TR_hDAT was analyzed into 1 assay endpoint. This assay endpoint, NVS_TR_hDAT, was analyzed in the positive analysis fitting direction relative to DMSO as the negative control and baseline of activity. Using a type of binding reporter, loss-of-signal activity can be used to understand changes in the binding as they relate to the gene SLC6A3. Furthermore, this assay endpoint can be referred to as a primary readout, because the performed assay has only produced 1 assay endpoint. To generalize the intended target to other relatable targets, this assay endpoint is annotated to the transporter intended target family, where the subfamily is neurotransmitter transporter.
Binding assays used specific radioligands (tritiated, iodinated) with non-radioactive competitive displacement ligands in agonist or antagonist protocols (as indicated) and various reference compounds and inhibitors to titrate specific binding to receptors and transporters. Most enzyme assays (CYPs, kinases, phosphatases, proteases, HDACs) used recombinant protein and specific substrates (fluorescence mostly, some colorimetric and radioactive) and inhibitors, followed by a biochemical separation of substrate and product. All assays for the biochemical HTS were initially run in duplicate at a single concentration (10 uM for CYP450 assays and 25 uM for all others). […] Each assay was run with positive and negative controls, and concurrent controls on every plate. The follow-up (secondary) screen tested active chemical-pairs in concentration series, as well as a few additional assays not tested in the primary screen, some selected negative inactives, and several cases re-run in the concentration series for confirmatory purposes.

Question: For `CCCc1cc(=O)[nH]c(=S)[nH]1`, which outcome is on record?
Answer: inactive

Question: For `CCc1c(C(=O)NN2CCCCC2)nn(-c2ccc(Cl)cc2Cl)c1-c1ccc(Br)cc1`, which AC50 is on record?
Answer: 6.88 µM (active)

Question: With `O=C(N[C@@H](Cc1ccccc1)[C@@H](O)C(=O)N1C[C@@H](O)[C@@H](O)C1)c1cc2cc(Cl)ccc2[nH]1` as the molecule, how does the AC50 read?
Answer: 11.5 µM (active)

Question: For `COc1ccc(S(=O)(=O)N2C(=O)[C@@](c3ccccc3OC)(N3C[C@H](O)C[C@H]3C(=O)N(C)C)c3cc(Cl)ccc32)c(OC)c1`, which outcome is on record?
Answer: inactive

Question: How did the AC50 turn out when `Nc1ccc(S(=O)(=O)c2ccc(N)cc2)cc1` was run?
Answer: 3.85 µM (active)

Question: With `CCCCN(CCCC)CCCC` as the molecule, how does the AC50 read?
Answer: 16.7 µM (active)

Question: How did the AC50 turn out when `CCCCC(CC)COC(=O)CC(C(=O)OCC(CC)CCCC)S(=O)(=O)O` (stereo not given) was run?
Answer: 8.14 µM (active)

Question: How did the AC50 turn out when `CN1CCN(Cc2cc(-c3ccc4[nH]c(=O)oc4c3)co2)[C@@H](c2ccc(F)cc2)C1` was run?
Answer: 1.99 µM (active)

Question: Which outcome does the source give for `COC(=O)c1ccc(O)cc1` here?
Answer: inactive

Question: For `Cc1ccc(C)c(O)c1C`, which AC50 is on record?
Answer: 10.3 µM (active)

Question: `CC1(C)CC(N=C=O)CC(C)(CN=C=O)C1` (stereo not given) was tested. Which outcome did it give?
Answer: inactive

Question: How did the outcome turn out when `CCOC(=O)CCC(=O)OCC` was run?
Answer: inactive

Question: How did the outcome turn out when `Cc1c(C(=O)O)c(O)cc2c1C(=O)c1c(O)c([C@@H]3O[C@H](CO)[C@@H](O)[C@H](O)[C@H]3O)c(O)c(O)c1C2=O` was run?
Answer: inactive

Question: With `Oc1ccc2c(c1)OC[C@@H](N1CCC(O)(c3ccc(F)cc3)CC1)[C@H]2O` as the molecule, how does the AC50 read?
Answer: 12.5 µM (active)

Question: Which AC50 does the source give for `COc1ccc2c(c1)c(CC(=O)O)c(C)n2C(=O)c1ccc(Cl)cc1` here?
Answer: 7.64 µM (active)

Question: For `Cc1ccc2ncccc2c1`, which outcome is on record?
Answer: inactive

Question: How did the outcome turn out when `O=C(O)Cc1ccccc1Nc1c(Cl)cccc1Cl` was run?
Answer: inactive

Question: `CN1CCCC1=O` was tested. Which AC50 did it give?
Answer: 25 µM (active)

Question: `CC=Cc1ccc(O)c(OC)c1` was tested. Which AC50 did it give?
Answer: 8.8 µM (active)

Question: `CCOC(=O)C(C)(C)Oc1ccc(Cl)cc1` was tested. Which outcome did it give?
Answer: inactive
